IMPase cell inh – membrane-permeable compound that blocks inositol monophosphatase | P97697 | CHO-M1 cells, IP1 accumulation, HTRF TR-FRET ratio | inhibition (IP1 accumulation), % at 46.1 µM | 120,000 tested, under 10 active; active = well fitted curve in the direction sought with a large enough effect in the signal ratio, not every such curve was filed as active; inconclusive = small, poorly fitted or top-dose-only effect, or a change in a side signal; inactive = no such curve, though single readings can be large or run the other way; the % refers to the signal ratio;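 note: cells stimulated with carbachol in lithium chloride buffer; plate controls were DMSO basal wells for no effect and reference inhibitor wells for full effect; higher means more IMPase inhibition seen as more IP1 and lower FRET ratio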
Target sequence (P97697 whole entry, looked up): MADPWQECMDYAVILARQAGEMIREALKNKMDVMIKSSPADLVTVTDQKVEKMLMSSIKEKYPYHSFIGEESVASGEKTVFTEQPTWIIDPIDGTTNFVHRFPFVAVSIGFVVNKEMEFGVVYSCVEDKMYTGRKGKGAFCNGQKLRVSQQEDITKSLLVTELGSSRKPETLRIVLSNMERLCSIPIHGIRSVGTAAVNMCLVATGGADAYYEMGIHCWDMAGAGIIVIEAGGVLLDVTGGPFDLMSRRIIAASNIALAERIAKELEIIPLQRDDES
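CHO-M1 cells (CHO stably expressing M1 receptor), compound up to 46 uM final, stimulated with carbachol (50 uM as added) in buffer with 50mM LiCl, pH 7.4, 30 min at 37C. Cytosolic IP1 read by TR-FRET; AC50 from Hill fits.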
ALDH1A1 inh – inhibitors of human aldehyde dehydrogenase 1A1 | Purified ALDH1A1, NADH fluorescence, propionaldehyde substrate | 220,000 compounds, 7.3% hits | Potency, µM (doses to about 75.3 µM), for the others: at the highest dose activity, negative = inhibition, usual class: inhibitors | P00352; active = well fitted inhibition curve with a large enough effect, not every such curve was filed as active; inconclusive = small, poorly fitted or top-dose-only effect, or another doubt; inactive = no such curve, though single readings can be large or run the other way;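 note: potency is the fitted concentration of half-maximal effect; plate controls were no enzyme wells and a reference inhibitor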
HPGD block – inhibitors of human 15-hydroxyprostaglandin dehydrogenase (HPGD); P15428; purified HPGD, NADH fluorescence kinetic, PGE2 substrate; Potency, µM, inactives show top-dose activity change, negative = inhibition, usual class: inhibitors; 150,000 compounds, 4.3% hits; AID 894; active = well fitted inhibition curve with a large enough effect, not every such curve was filed as active; inconclusive = small, poorly fitted or top-dose-only effect, or another doubt; inactive = no such curve, though single readings can be large or run the other way; note: potency is the fitted concentration of half-maximal effect; % is set by controls: 0 for no effect and ±100 for the full control effect
Target sequence (P15428 whole entry, looked up): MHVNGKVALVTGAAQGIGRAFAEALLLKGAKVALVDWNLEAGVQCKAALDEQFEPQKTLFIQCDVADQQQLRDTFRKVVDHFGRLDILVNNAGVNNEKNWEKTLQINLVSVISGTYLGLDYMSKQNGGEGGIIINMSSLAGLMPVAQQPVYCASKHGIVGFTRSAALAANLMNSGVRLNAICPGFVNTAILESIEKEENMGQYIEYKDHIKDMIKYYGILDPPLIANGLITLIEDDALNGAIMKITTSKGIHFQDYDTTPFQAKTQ
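20 nM HPGD preincubated 15 min at room temperature with compound in 50 mM Tris-HCl pH 8, 0.01% Tween 20. Started with 1 mM NAD+ and 30 uM prostaglandin E2; NADH fluorescence (360/450 nm) read 5 times over 30-s intervals, last minus first.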
HTT cytoprotect – protects HTT-Q103 PC12 cells, measured by ATP | Potency, µM (top dose mostly 56.4 µM), for the others: cytoprotection (ATP increase), hits mostly activators | PC12 HTT-Q103 induced, cytoprotection, ATP luminescence, 40 h | 230,000 compounds, 0.14% hits; note: potency is the fitted concentration of half-maximal effect; % of control where 0% means no effect; nearly all actives have a fitted effect of over 45% in size
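Quantitative HTS on tebufenozide-induced (100 nM) PC12 cells expressing HTTQ103 exon 1–GFP; compounds tested as a concentration series; survival measured via cellular ATP.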
HttQ103 aggreg – reduces HttQ103-GFP aggregates in PC12 cells; Potency, µM (doses to about 46.1 µM), inactives show at the highest dose activity change, negative = inhibition, usual class: inhibitors; AID 1688; 220,000 compounds, 1.1% hits; PC12 HttQ103-GFP aggregates, Acumen cytometry, 40 h; note: potency is the fitted concentration of half-maximal effect; % is set by controls: 0 for no effect and ±100 for the full control effect; nearly all actives have a fitted effect of over 60% in size
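Inducible Q103 Huntingtin exon 1–GFP PC12 line, 1500 cells/well in phenol red free DMEM with 5% equine and 5% calf serum. Tebufenozide 100 nM induced expression; compounds titrated; aggregates quantified by cytometry.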
IMPase Li inh – IMPase inhibition in cells with lithium potentiation; CHO-M1 cells, IP1 TR-FRET (IP-One), carbachol + lithium; Potency, µM (top dose mostly 59.4 µM), for the others: at the highest dose activity, negative = IMPase inhibition, most hits filed as inhibitors; 210,000 compounds, 0.35% hits;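 note: IP1 builds up when IMPase is blocked and the TR-FRET signal falls; potency is the fitted concentration of half-maximal effect; plate controls were basal vehicle for no effect and high inhibitor control for full effect; nearly all actives have a fitted effect of over 50% in size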
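CHO cells stably expressing M1 receptor (2000/well) were cultured 16–30 h, then exposed to compounds with a small lithium addition for 30 min at 37C. IP1 was measured by TR-FRET competition; AC50 from Hill fits.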
* marks the source's active call; other numbers are inactive results; ? = inconclusive; . = not tested or not shown; [ ] = dose if it differs, or a comment. An excerpt weighted towards active compounds, which were near 9.4% of everything screened. Unless noted, calls come from the whole dose curve; as a rule, active = well fitted curve in the direction sought with a large enough effect; inconclusive = small, poorly fitted or top-dose-only effect, or another doubt; inactive = no such curve, though single readings can be large; an effect the other way counts as inactive or inconclusive.

SMILES | IMPase cell inh | ALDH1A1 inh | HPGD block | HTT cytoprotect | HttQ103 aggreg | IMPase Li inh
C[C@@]1(C(=O)O)CCC[C@@H]1C(=O)O | . | 5%[13.5 µM] | 0% | -6%[10 µM] | . | 4%
Cc1nc2nc(SCC(=O)N3CCOCC3)nn2c(C)c1Cc1c(F)cccc1Cl | 1 | ? | 8.9µM* | 7%[1.9 µM] | 14% | 16%[38.3 µM]
CCOC(=O)c1c(NC(=S)Nc2ccc(OCC)cc2)sc2c1CCN(C)C2 | . | 24µM* | . | 5%[10 µM] | -7%[9.22 µM] | .
O=CC(O)C(O)C(O)C(O)CO (stereo not drawn) | . | -4% | 0% | -1% | . | 2%
COc1ccc(CN2C(=O)C(O)(CC(=O)c3ccc4c(c3)OCO4)c3ccccc32)cc1OC (stereo not drawn) | 1 | 4.5µM* | -6% | 4% | -8%[1.84 µM] | 14%[38.3 µM]
COc1ccc(/C=N/NC(=O)c2nn(-c3ccccc3)c(=O)c3c(N)scc23)cc1 | 8 | 28µM* | 28µM* | 6% | 4% | -3%[38.3 µM]
COc1ccc(/C=N/NC(=O)C(Cc2c[nH]c3ccccc23)NC(=O)OCC(C)C)cc1[N+](=O)[O-] (stereo not drawn) | 3 | 13µM* | -8% | -14% | -4% | 11%[38.3 µM]
CCc1c(C)sc(NC(=O)c2cc(-c3ccco3)on2)c1C#N | 4 | 28µM* | ? | -19% | 10% | -3%[38.3 µM]
COC(=O)[C@@]1(Cc2ccc(F)cc2)[C@H]2c3cc(C(=O)N4CCCC4)n(CCc4c[nH]c5cc(F)ccc45)c3C[C@H]2CN1C(=O)c1ccccc1 | . | -15% | -15% | 12% | . | 0%
CC(C)C1S/C(=N/N=C/c2ccco2)NC1=O (stereo not drawn) | 4 | . | 13µM* | 5% | -5% | 6%[38.3 µM]
O=C(c1cnccn1)N1CCC2(CCCN(c3ccccc3)C2)CC1 | . | -3% | -10% | -2% | . | 22%
Cc1cccc(C)c1OCCN1C(=O)NC(C)(c2ccccc2)C1=O (stereo not drawn) | . | 5% | . | -45% | -10% | -3%
Cc1cccc(NC(=S)NCCC(C)C)c1 | . | -5% | 28µM* | -5%[0.074 µM] | 4% | -4%
O=C(/C=C/Nc1ccc(F)c(Cl)c1)c1ccco1 | 4 | 28µM* | -24% | -74%[0.074 µM] | -1% | 15%[38.3 µM]
C/C(CCN1CCCCc2nc(C)c(C)cc21)=N\O[C@@H](C)CN1CCCc2nc(C)c(C)cc21 | . | 5%[13.5 µM] | . | 17%[10 µM] | . | .
CCCCc1c(C)nc2ccc(Br)cc2c1SCCC#N | ? | 6% | -12% | -16%[10 µM] | ? | -23%
CCCCN(C)C(=O)c1nc2ccccn2c1CN1CCN(C(=O)c2cccs2)CC1 | . | 6.3µM* | . | -42% | 8% | 14%
COc1ccc(NC2=C(Cl)C(=O)N(CCc3ccccc3)C2=O)cc1 | 0 | -10% | -15% | -10%[10 µM] | -6% | 12%
O=C(/C=C/c1ccncc1)c1ccc(NC(=O)c2ccccc2F)cc1 | . | ? | 25µM* | . | ? | 12%
COC(=O)c1ccc(NC(=O)CN2C(=O)CNC2=O)cc1 | -2 | 18µM* | -19% | 30% | 19% | 4%[38.3 µM]
CC1(C)OC(=O)C=C[C@@]2(C)C1C[C@@H](O)[C@]1(C)C2CC[C@@]2(C)C(c3ccoc3)OC(=O)[C@H]3O[C@]321 (stereo partly drawn) | . | -5% | -5% | 2% | . | 15%
Cc1ccc2[nH]c(=O)c(CNC(C)(C)C)cc2c1 | -2 | ? | ? | -17%[0.074 µM] | 7% | -2%[38.3 µM]
Cn1c(=O)c2c(nc(CN3CCN(C(=O)c4ccco4)CC3)n2Cc2ccc(Cl)cc2)n(C)c1=O | 9 | 14µM* | -6% | 4% | 15% | 9%[38.3 µM]
CSc1ccccc1C(=O)C1CCCN(C(=O)c2cc(C(C)C)no2)C1 (stereo not drawn) | . | 18µM* | . | 8%[10 µM] | 18%[9.22 µM] | -4%
CO[C@H]1COC(=O)[C@H]2CCCN2C(=O)C/C=C\[C@@H](C)[C@H](OC)COC(=O)C/C=C\[C@@H]1C | . | 6%[13.5 µM] | . | -7%[10 µM] | . | .
Oc1ccc(Br)cc1-c1nc2cnccn2c1NC1CCCCC1 | 3 | ? | 1% | -41% | ? | -1%[38.3 µM]
Cc1ccc(C(=O)NCCCNc2ccccc2[N+](=O)[O-])cc1 | . | 2.2µM* | . | -36% | 23% | 12%
COc1cc(/C=N/NC(N)=S)cc(Br)c1OCc1ccccc1F | . | ? | -15% | 38%[10 µM] | -2% | 17%
CCOC(=O)c1[nH]c2c(c1Cc1ccccc1OC)C(=O)CC(c1ccc(OCC)cc1)C2 (stereo not drawn) | -4 | . | . | . | . | .
O=C(c1c[nH]c(C(=O)C(Cl)(Cl)Cl)c1)c1ccccc1Br | . | 1.8µM* | . | -12%[10 µM] | 5% | -2%
